An excerpt weighted towards active compounds, which were near 6.5% of everything screened.
HepG2 viability: qHTS for Inhibitors of TGF-b: Cytotox Counterscreen; HepG2 CAGA-GFP viability, ATP luminescence, 18 h; Potency, µM (highest dose often 46.1 µM), inactives show at the highest dose activity change, negative = cytotoxicity, most hits filed as cytotoxic; 0.76% of 410,000 active; AID 588856, 2011; further: potency means the concentration at half of the fitted maximal effect
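CellTiter-Glo luminescence gave cytotoxicity after 18 hours at 37 degrees C. The cells were HepG2 CAGA-GFP in 1% FBS DMEM, stimulated with 500 pg/mL TGF-beta after compound addition. %Activity was normalised to no-cell wells (complete cell-killing) and DMSO (no toxicity), and curves were fitted and classified.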
TGFb SMAD3 inh: qHTS for Inhibitors of TGF-b; HepG2 CAGA-GFP TGF-b/SMAD3 reporter, GFP fluorescence, 18 h; TGF-beta stimulated, 500 pg/mL final; Potency, µM (highest dose often 46.1 µM), for inactives: at the highest dose activity, negative = inhibition, usual class: inhibitors; 1.2% of 410,000 active; further: potency means the concentration at half of the fitted maximal effect; on the % scale 0 is the no-effect control and ±100 the full control effect; nearly all actives have a fitted effect of over 65% in size
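Read-out: total well GFP (ex488/em500-530) summed from mean per-cell fluorescence. Cells: HEPG2 CAGA-GFP, 1% FBS DMEM, 18 h at 37 degrees C with 500 pg/mL final TGF-beta. Unstimulated wells served as the full-inhibition control; stimulated DMSO wells = 0%.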
Giardia kill: Small Molecules that selectively kill Giardia lamblia: qHTS; activity change, % at 7.66 µM, hits read low; 0.15% of 340,000 active; Giardia lamblia trophozoite viability; in the data active means activity change below about -80%; inconclusive means between about -30% and that limit;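 further: parasites exposed to compound for two days anaerobically before the ATP read; on the % scale 0 is the no-effect control and ±100 the full control effect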
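Trophozoite viability was measured as ATP-dependent luminescence, read 15-30 min after reagent addition. Before that, parasites at 100 cells/well were exposed to compounds for 48 h, anaerobically, at 37 deg C.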
IL1B secr inh: qHTS for Inhibitors of Inflammasome Signaling: IL-1-beta AlphaLISA Primary Screen | AID 743279, 2014 | THP-1 LPS/ATP IL-1B secretion, AlphaLISA, 16 h; active compounds read low | 4.7% of 360,000 active | activity change, % at 57.5 µM; in the data active means activity change below about -50%; inconclusive means mostly about -30% to -49%; further: on the % scale 0 is the no-effect control and ±100 the full control effect
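Secreted IL-1B measured by AlphaLISA bead assay after 16 h compound exposure of THP-1 cells; compounds (final up to 57.5 uM) added 1 h before LPS (250 ng/mL) and ATP (1.25 mM) stimulation; lower signal means less secretion.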
HT1080-NT tox: qHTS for induction of synthetic lethality in tumor cells producing 2HG: qHTS for the HT-1080-NT fibrosarcoma cell line | HT-1080-NT fibrosarcoma viability, CellTiter-Glo ATP luminescence, 48 h | Potency, µM (top dose mostly 46.1 µM), for the others: at the top dose activity, negative = less viability, actives largely listed as cytotoxic | 1.6% of 360,000 active;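 further: NT is the 2HG producing partner of a matched IDH1 knockdown line; potency means the concentration at half of the fitted maximal effect; 0% = DMSO-treated cells and -100% = media-only wells without cells; nearly all actives have a fitted effect of over 55% in size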
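Toxicity toward the 2HG-producing NT line was scored as %Activity, normalised to DMSO and no-cell wells, from CellTiter-Glo luminescence after 48 hours' treatment.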
HT1080 IDH1KD tx: qHTS for induction of synthetic lethality in tumor cells producing 2HG: qHTS for the HT-1080-IDH1KD cell line; Potency, µM (top dose mostly 46.1 µM), without a hit: at the highest dose activity, negative = toxicity, usual class: cytotoxic; 2% of 360,000 active; HT-1080 IDH1 knockdown viability, ATP luminescence, 48 h;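 further: potency means the concentration at half of the fitted maximal effect; 0% = DMSO wells and -100% = cell-free medium wells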
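In this qHTS, HT-1080 cells depleted of IDH1 are exposed for 48 h at 37 °C to compound titrations. Toxicity is scored from CellTiter-Glo luminescence, with DMSO as full viability and medium alone as none.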
An asterisk follows results filed as active; ! = a repeat was not active. Unless noted, the call rests on the fitted dose curve; in most records, active means well fitted curve in the direction sought with a large enough effect; inconclusive means small, poorly fitted or top-dose-only effect, or another doubt; inactive means no such curve, though single readings can be large; an effect the other way counts as inactive or inconclusive.

Results for O=C(CCc1nc2ccccc2c(=O)[nH]1)Nc1cc(Cl)ccc1N1CCCCC1 ?
HepG2 viability: -9%; TGFb SMAD3 inh: -1%; Giardia kill: 3; IL1B secr inh: 24; HT1080-NT tox: inconclusive; HT1080 IDH1KD tx: inconclusive

Results for CCN(CC)C(=O)C1=C(C)N(Cc2ccc(C(C)(C)C)cc2)C(=O)C(CC(=O)NCCCCc2ccccc2)C1 (stereo not drawn) ?
HepG2 viability: -58%; TGFb SMAD3 inh: 14µM*; IL1B secr inh: inconclusive; HT1080-NT tox: inconclusive; HT1080 IDH1KD tx: inconclusive

Results for COc1cc2[nH]c3c(Cl)ncnc3c2cc1OC ?
HepG2 viability: -9%; TGFb SMAD3 inh: -7%; Giardia kill: -1; IL1B secr inh: -61*; HT1080-NT tox: 12%; HT1080 IDH1KD tx: -1%

Results for CCCCNc1c(-c2ccc(OC)c(SC(C)CC)c2)nc2ccc(C)cn12 (stereo not drawn) ?
HepG2 viability: 14µM*; TGFb SMAD3 inh: 13µM*; Giardia kill: -14; IL1B secr inh: -100*!; HT1080-NT tox: 21µM*; HT1080 IDH1KD tx: inconclusive

What do the screens show for `COc1ccc(CC(N)c2csc(Nc3ncccn3)n2)cc1` (stereo not drawn)?
HepG2 viability: -7%; TGFb SMAD3 inh: -27%; IL1B secr inh: -29; HT1080-NT tox: -30%; HT1080 IDH1KD tx: inconclusive

What do the screens show for `O=C(CSc1c2c(nc3cc(Cl)ccc13)CCCC2)NCc1ccco1`?
HepG2 viability: -44%; TGFb SMAD3 inh: 18µM*; Giardia kill: -4; IL1B secr inh: -66*; HT1080-NT tox: -19%; HT1080 IDH1KD tx: inconclusive

What do the screens show for `COc1ccc(S(=O)(=O)N(C)C[C@H]2Oc3c(NC(=O)Nc4c(C)noc4C)cccc3C(=O)N([C@@H](C)CO)C[C@H]2C)cc1`?
HepG2 viability: -7%; TGFb SMAD3 inh: 6%; Giardia kill: 9; IL1B secr inh: -15; HT1080-NT tox: -1%; HT1080 IDH1KD tx: 6%

How did O=C(Nc1ccc(N2CCCCC2)cc1)c1ccc2c(c1)OCCO2 do in these assays?
HepG2 viability: -24%; TGFb SMAD3 inh: 0%; Giardia kill: -11; IL1B secr inh: -27; HT1080-NT tox: -7%; HT1080 IDH1KD tx: -28%

How did NC(=S)N/N=C/c1ccc(-c2cc(Cl)cc(Cl)c2)o1 do in these assays?
HepG2 viability: -28%; TGFb SMAD3 inh: inconclusive; Giardia kill: -7; IL1B secr inh: -18; HT1080-NT tox: 5%; HT1080 IDH1KD tx: 8%

How did CC1=C(C(=O)OCc2ccc3c(c2)OCO3)C(c2ccc(Cl)cc2)NC(=O)N1 (stereo not drawn) do in these assays?
HepG2 viability: -19%; TGFb SMAD3 inh: inconclusive; Giardia kill: -4; IL1B secr inh: -19; HT1080-NT tox: 2.5µM*; HT1080 IDH1KD tx: 2.2µM*

How did Cc1ccc(C(=O)COC(=O)CN2C(=O)C3C4CCC(C4)C3C2=O)cc1C (stereo not drawn) do in these assays?
HepG2 viability: 2%; TGFb SMAD3 inh: 1%; Giardia kill: 1; IL1B secr inh: 7; HT1080-NT tox: 13%; HT1080 IDH1KD tx: 16%

Results for Cc1ccccc1S(=O)(=O)N(C)C[C@@H]1OCc2cnnn2CCCC(=O)N([C@H](C)CO)C[C@@H]1C ?
HepG2 viability: 39%; TGFb SMAD3 inh: 29%; IL1B secr inh: 7; HT1080-NT tox: 13%; HT1080 IDH1KD tx: 0%

What do the screens show for `O=C(/C=C/c1ccco1)c1ccccc1O`?
HepG2 viability: -10%; TGFb SMAD3 inh: -5%; Giardia kill: 2; IL1B secr inh: -10; HT1080-NT tox: -6%; HT1080 IDH1KD tx: 0%

How did CCCCC[C@@H](C)N1C[C@H](COCc2ccccc2)Oc2cc(N3CC[C@@H](N(C)C)C3)ccc2S1(=O)=O do in these assays?
IL1B secr inh: -92*; HT1080-NT tox: 12µM*; HT1080 IDH1KD tx: 10µM*

How did O=C1Nc2ccccc2N(C(=O)c2c(F)cccc2F)C1c1nc2ccccc2[nH]1 (stereo not drawn) do in these assays?
IL1B secr inh: 19; HT1080-NT tox: -29%; HT1080 IDH1KD tx: inconclusive

Results for COc1ccc(/C=N/NC(=O)c2[nH]nc3c2CCc2ccccc2-3)cc1OC ?
HepG2 viability: -26%; TGFb SMAD3 inh: -31%; Giardia kill: -26; IL1B secr inh: 116; HT1080-NT tox: -24%; HT1080 IDH1KD tx: inconclusive

How did Cc1ccc2c(c1)C(=O)N1[C@H]3c4ccccc4OC[C@@H]3[C@H](c3ccccc3)[C@]1(C)C(=O)N2 do in these assays?
HepG2 viability: -3%; TGFb SMAD3 inh: 1%; Giardia kill: -20; IL1B secr inh: -62*; HT1080-NT tox: -2%; HT1080 IDH1KD tx: -2%

Results for Cc1cc(C)n(-c2ccc(C(=O)Nc3ccc(N4CCOCC4)cc3)cc2)n1 ?
HepG2 viability: -1%; TGFb SMAD3 inh: inconclusive; Giardia kill: -1; IL1B secr inh: -18; HT1080-NT tox: 14%; HT1080 IDH1KD tx: 12%

Results for O=C1NC[C@H](Cc2ccc(O)cc2)N(C[C@@H]2CCCN2C[C@H](Cc2ccccc2)N2C[C@H](Cc3ccccc3)N(CC3CCCCCC3)C(=O)C2=O)C1=O ?
IL1B secr inh: -17; HT1080-NT tox: inconclusive; HT1080 IDH1KD tx: inconclusive

Results for COCC(C)NC(=O)CCSc1nc(-c2ccc(OC)cc2)cc(C(F)(F)F)n1 (stereo not drawn) ?
HepG2 viability: 1%; TGFb SMAD3 inh: -3%; Giardia kill: 1; IL1B secr inh: -57*; HT1080-NT tox: -8%; HT1080 IDH1KD tx: -12%

How did COc1ccccc1-c1cc(C(=O)NCc2ccccc2)c2c(-c3ccc(C)cc3)[nH]nc2n1 do in these assays?
HepG2 viability: -51%; TGFb SMAD3 inh: -38%

Results for Cc1onc(C(=O)N2CCC(Cc3ccccc3)CC2)c1[N+](=O)[O-] ?
HepG2 viability: -2%; TGFb SMAD3 inh: inconclusive; Giardia kill: 14; IL1B secr inh: -5; HT1080-NT tox: 5.8µM*; HT1080 IDH1KD tx: 10µM*

What do the screens show for `Cc1cccc(N2CCN(S(=O)(=O)c3cc(-c4cc(C)no4)ccc3C)CC2C)c1` (stereo not drawn)?
HepG2 viability: -35%; TGFb SMAD3 inh: -3%; Giardia kill: 12; IL1B secr inh: 0; HT1080-NT tox: inconclusive; HT1080 IDH1KD tx: 4.6µM*

What do the screens show for `O=C(Nc1ccccc1)Nc1ccc2ocnc2c1`?
HepG2 viability: -14%; TGFb SMAD3 inh: -6%; Giardia kill: 2; IL1B secr inh: -16; HT1080-NT tox: 12%; HT1080 IDH1KD tx: 30%
